PubChem BioAssay AID1159580 (chemical genetic matrix, 2015)
Among all 5,500 compounds or so, about 2,000 (36%) were called active. Not shown: some 18% with an inconclusive outcome. This is one part of the list. A number with no mark means an inactive call. Cut-off read from the data, not from the text of the source: active = normalized growth mostly below about 0.91 (no sharp cut-off); inconclusive = no clear call, values can overlap the other calls; inactive = mostly above about 0.92.

Assay: chemical genetic growth profiling, strain panel (AID 1159580);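 note: tested at 20 µM; growth read once vehicle control cultures reached saturation at 30 °C; 1 = growth at the plate median or of vehicle wells; lower values mean less growth of the strain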
Details: S. cerevisiae deletion strains, growth OD

## O=C(O)C1=CC(=C(c2ccc(O)c(C(=O)O)c2)c2ccc(O)c(C(=O)O)c2)C=CC1=O
Locus YAL013W, strain DEP1, hits give low values
  normalized growth: 0.976
Locus YAL021C, strain ccr4, hits give low values
  normalized growth: 0.952
Locus YAL026C, strain drs2, hits give low values
  normalized growth: 0.983
Locus YAL030W, strain snc1, hits give low values
  normalized growth: 0.986
Locus YAL040C, strain CLN3, hits give low values
  normalized growth: 1.02
Locus YBL061C, strain skt5, hits give low values
  normalized growth: 0.963
Locus YBR009C, strain hhf1, hits give low values
  normalized growth: 1
Locus YBR023C, strain chs3, hits give low values
  normalized growth: 0.976
Locus YBR171W, strain sec66, hits give low values
  normalized growth: 0.963
Locus YBR231C, strain swc5, hits give low values
  normalized growth: 0.954
Locus YBR279W, strain paf1, hits give low values
  normalized growth: 0.968
Locus YCL011C, strain gbp2, hits give low values
  normalized growth: 0.974
Locus YCL016C, strain dcc1, hits give low values
  normalized growth: 0.995
Locus YCL061C, strain MRC1 (second series), hits give low values
  normalized growth: 0.98
Locus YCL061C, strain MRC1, hits give low values
  normalized growth: 0.999
Locus YCL069W, strain vba3, hits give low values
  normalized growth: 0.972
Locus YCR088W, strain abp1, hits give low values
  normalized growth: 0.985
Locus YDL005C, strain med2, hits give low values
  normalized growth: 0.966
Locus YDL040C, strain nat1, hits give low values
  normalized growth: 0.987
Locus YDR001C, strain nth1, hits give low values
  normalized growth: 0.992
Locus YDR069C, strain doa4, hits give low values
  normalized growth: 0.917
Locus YDR137W, strain rgp1, hits give low values
  normalized growth: 1.06
Locus YDR150W, strain NUM1, hits give low values
  normalized growth: 0.97
Locus YDR159W, strain sac3, hits give low values
  normalized growth: 1.03
Locus YDR195W, strain ref2
  normalized growth: 1
Locus YDR297W, strain sur2, hits give low values
  normalized growth: 0.978
Locus YDR334W, strain swr1, hits give low values
  normalized growth: 0.957
Locus YDR335W, strain msn5, hits give low values
  normalized growth: 0.965
Locus YDR392W, strain spt3, hits give low values
  normalized growth: 0.95
Locus YEL003W, strain gim4, hits give low values
  normalized growth: 0.973
Locus YEL037C, strain rad23, hits give low values
  normalized growth: 0.966
Locus YEL061C, strain CIN8 (second series), hits give low values
  normalized growth: 0.979
Locus YER002W, strain NOP16, hits give low values
  normalized growth: 1.02
Locus YER015W, strain faa2, hits give low values
  normalized growth: 0.952
Locus YER016W, strain bim1, hits give low values
  normalized growth: 0.985
Locus YER111C, strain swi4, hits give low values
  normalized growth: 0.961
Locus YER155C, strain BEM2 (second series), hits give low values
  normalized growth: 0.953
Locus YFR010W, strain ubp6, hits give low values
  normalized growth: 0.976
Locus YGL167C, strain pmr1, hits give low values
  normalized growth: 0.97
Locus YGL173C, strain kem1, hits give low values
  normalized growth: 0.984
Locus YGL227W, strain vid30, hits give low values
  normalized growth: 0.988
Locus YGL240W, strain doc1, hits give low values
  normalized growth: 0.985
Locus YGL253W, strain hxk2, hits give low values
  normalized growth: 0.978
Locus YGR229C, strain SMI1, hits give low values
  normalized growth: 0.823 (active)
Locus YHR013C, strain ard1, hits give low values
  normalized growth: 0.952
Locus YHR027C, strain rpn1, hits give low values
  normalized growth: 0.98
Locus YHR030C, strain SLT2, hits give low values
  normalized growth: 1.01
Locus YHR079C, strain IRE1, hits give low values
  normalized growth: 1
Locus YHR142W, strain chs7, hits give low values
  normalized growth: 0.946
Locus YJL092W, strain hpr5, hits give low values
  normalized growth: 0.97
Locus YJL095W, strain BCK1 (second series), hits give low values
  normalized growth: 0.963
Locus YJL095W, strain BCK1, hits give low values
  normalized growth: 0.982
Locus YJL115W, strain asf1, hits give low values
  normalized growth: 0.999
Locus YJL129C, strain trk1, hits give low values
  normalized growth: 1.01
Locus YJL154C, strain vps35, hits give low values
  normalized growth: 0.982
Locus YJL164C, strain tpk1, hits give low values
  normalized growth: 0.969
Locus YJL166W, strain qcr8, hits give low values
  normalized growth: 0.979
Locus YJL187C, strain SWE1, hits give low values
  normalized growth: 0.969
Locus YJR066W, strain TOR1, hits give low values
  normalized growth: 0.877
Locus YJR075W, strain HOC1, hits give low values
  normalized growth: 0.974
Locus YKL160W, strain elf1, hits give low values
  normalized growth: 0.976
Locus YKR026C, strain gcn3, hits give low values
  normalized growth: 0.989
Locus YKR091W, strain srl3, hits give low values
  normalized growth: 0.981
Locus YLL001W, strain dnm1, hits give low values
  normalized growth: 0.998
Locus YLL026W, hits give low values
  normalized growth: 0.985
Locus YLL041C, strain sdh2, hits give low values
  normalized growth: 0.981
Locus YLR027C, strain aat2, hits give low values
  normalized growth: 0.981
Locus YLR113W, strain HOG1, hits give low values
  normalized growth: 1.05
Locus YLR221C, strain rsa3, hits give low values
  normalized growth: 0.983
Locus YLR258W, strain gsy2, hits give low values
  normalized growth: 0.967
Locus YLR262C, strain YPT6 (second series), hits give low values
  normalized growth: 0.973
Locus YLR320W, strain mms22, hits give low values
  normalized growth: 0.985
Locus YLR342W, strain FKS1, hits give low values
  normalized growth: 0.978
Locus YLR357W, strain rsc2, hits give low values
  normalized growth: 0.857
Locus YLR370C, strain arc18, hits give low values
  normalized growth: 0.98
Locus YLR384C, strain iki3, hits give low values
  normalized growth: 0.957
Locus YML120C, strain ndi1, hits give low values
  normalized growth: 0.978
Locus YMR058W, strain fet3, hits give low values
  normalized growth: 0.714 (active)
Locus YMR125W, strain sto1, hits give low values
  normalized growth: 0.958
Locus YMR129W, hits give low values
  normalized growth: 0.989
Locus YMR205C, strain PFK2, hits give low values
  normalized growth: 1.01
Locus YMR231W, strain pep5, hits give low values
  normalized growth: 0.946
Locus YNL071W, strain lat1, hits give low values
  normalized growth: 0.974
Locus YNL175C, strain NOP13, hits give low values
  normalized growth: 1
Locus YNL183C, strain NPR1, hits give low values
  normalized growth: 0.913
Locus YNL197C, strain WHI3, hits give low values
  normalized growth: 1
Locus YNL209W, strain ssb2, hits give low values
  normalized growth: 0.952
Locus YNL224C, strain SQS1, hits give low values
  normalized growth: 1.03
Locus YNL248C, strain rpa49, hits give low values
  normalized growth: 0.999
Locus YNL322C, strain KRE1 (second series), hits give low values
  normalized growth: 0.999
Locus YNL322C, strain KRE1, hits give low values
  normalized growth: 0.93
Locus YNR049C, strain mso1, hits give low values
  normalized growth: 0.992
Locus YOR001W, strain rrp6, hits give low values
  normalized growth: 0.959
Locus YOR070C, strain gyp1, hits give low values
  normalized growth: 0.995
Locus YOR080W, strain dia2, hits give low values
  normalized growth: 0.988
Locus YOR083W, strain WHI5 (second series), hits give low values
  normalized growth: 0.999
Locus YOR083W, strain WHI5, hits give low values
  normalized growth: 0.97
Locus YOR106W, strain vam3, hits give low values
  normalized growth: 0.836 (active)
Locus YOR231W, strain MKK1, hits give low values
  normalized growth: 1.01
Locus YOR265W, strain rbl2, hits give low values
  normalized growth: 0.99
Locus YOR270C, strain vph1, hits give low values
  normalized growth: 0.942
Locus YOR290C, strain snf2, hits give low values
  normalized growth: 0.966
Locus YPL051W, strain arl3, hits give low values
  normalized growth: 0.907 (active)
Locus YPL055C, strain LGE1, hits give low values
  normalized growth: 0.961
Locus YPL078C, strain atp4, hits give low values
  normalized growth: 0.982
Locus YPL106C, strain sse1, hits give low values
  normalized growth: 0.915
Locus YPL240C, strain hsp82, hits give low values
  normalized growth: 0.973
Locus YPL256C, strain CLN2, hits give low values
  normalized growth: 1.06
